According to PubChem BioAssay (NCI):
“And” between values parts separate entries of the source, which are not always exact repeats. Equal values may be shown once. This is part of a sample that, as a whole, favours compounds with a hit. Of some 83,000 tested, about 20% had one in any assay.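 Treatment: one concentration, 48 hours, 96-well format. Scoring: percent growth, with anything below 10 considered active.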 The source made the active and inactive calls.

Test system: MDA-MB-468 breast
Experiment: NCI-60 one-dose screen, 48 h (100 = growth as untreated, 0 = no growth, -100 = all killed)
Conditions: 10 µM unless noted

Q: With `O=C(NCCNC(=O)c1cc(S(=O)(=O)NCCc2ccccc2)c(O)c(O)c1O)c1cc(S(=O)(=O)NCCc2ccccc2)c(O)c(O)c1O` as the compound, how does the growth read?
A: 83.2% (inactive)

Q: With `Cc1cc2c3ccc(C)[n+](C)c3ccc2n1C` as the compound, how does the growth read?
A: 19.1% (inactive)

Q: How did the growth turn out when `COc1ccc2[nH]c(C(=O)OCc3ccc4cccc(O)c4n3)cc2c1` was run?
A: -70.8% (active)

Q: `O=C(NNC(=O)c1cccc(Cl)c1)c1ccccc1` was tested. Which growth did it give?
A: 94.4% (inactive)

Q: `CSc1ccc2c(c1)N(C(=O)/C(C#N)=C/c1c[nH]c3ccccc13)c1ccccc1S2` was tested. Which growth did it give?
A: 12% (inactive)

Q: `CCOc1ccccc1-c1cc(-c2cccs2)c(C#N)c(=O)[nH]1` was tested. Which growth did it give?
A: 2.06% (active)

Q: For `CCCCCCCCCCCCCCCCCC(=O)NCCNC(=O)CCCCCCCCCCCCCCCCC`, which growth is on record?
A: 102% (inactive)

Q: With `O=C(Nc1cccc(-n2ccc3c(NC(=O)c4ccccc4)nccc32)c1)c1cccc(C(F)(F)F)c1` as the compound, how does the growth read?
A: -2% (active)

Q: With `COC1C[C@H](O[C@@H]2C[C@H](O[C@@H]3C[C@H](O[C@@H]4C(=O)c5c(cc6cc(O[C@H]7C[C@@H](O[C@H]8C[C@@H](O)[C@H](O)C(C)O8)[C@H](O)C(C)O7)c(C)c(O)c6c5O)C[C@H]4C(OC)C(=O)[C@@H](O)[C@@H](C)O)OC(C)[C@H]3O)OC(C)[C@@H]2O)OC(C)[C@@H]1O` (stereo not given in full) as the compound, how does the growth read?
A: -55% (active)

Q: How did the growth turn out when `COc1ccc(C2CC(n3nnnc3-c3ccccc3)=NN2)cc1` (stereo not given) was run?
A: 64.5% (inactive)

Q: How did the growth turn out when `Cc1nc(N)nc(SCc2ccccc2)c1Br` was run?
A: 69% (inactive)

Q: For `CCOC(=O)C1=C(C)N=C2Sc3cc(OC(F)(F)F)ccc3N2[C@H]1c1ccccn1`, which growth is on record?
A: 29.1% (inactive)

Q: For `COc1cc2c3c(c4c5ccccc5[nH]c4c2c(OC)c1OC)C(=O)N(CCN1CCCCC1)C3=O`, which growth is on record?
A: 63.7% (inactive)

Q: For `Cc1cc(OCCO)cc(C)c1Cl`, which growth is on record?
A: 124% (inactive)

Q: `O=C(CCN1CCCCC1)c1ccc2ccccc2c1` was tested. Which growth did it give?
A: 92.1% (inactive)

Q: With `COc1ccc(Cn2nc(-c3cc(OC)c(OC)c(OC)c3)c3c2CCc2cnoc2-3)cc1OC` as the compound, how does the growth read?
A: -12.8% (active)

Q: For `O=C(CCC(=O)N1CCOCC1)OCCCCCCSc1ccc([N+](=O)[O-])c2nonc12`, which growth is on record?
A: -43.1% (active)

Q: For `O=C(/C=C/c1cccnc1)/C=C/c1cccnc1`, which growth is on record?
A: -64.1% (active)

Q: For `NC(=O)c1ccc(C2C3=C(CCCC3=O)OC3=C2C(=O)c2ccccc2C3=O)cc1` (stereo not given), which growth is on record?
A: -30.6% (active)

Q: For `C=C1C(=O)O[C@H]2[C@H]1CC/C(COC(=O)CCSCCC(=O)OC/C1=C/CC[C@@]3(C)O[C@H]3[C@H]3OC(=O)C(=C)[C@@H]3CC1)=C\CC[C@@]1(C)O[C@@H]21`, which growth is on record?
A: -23.6% (active)

Q: How did the growth turn out when `Cn1cc(-c2nc(-c3cn(C)c4ncccc34)cs2)c2ccccc21` was run?
A: -21.1% (active)

Q: Which growth does the source give for `CNC(=O)c1cc(-n2ccc3cc(NC(=O)Nc4ccc(N5CCOCC5)c(C(F)(F)F)c4)ccc32)ccn1` here?
A: 95.2% (inactive)

Q: For `C=C(C)[C@@H]1CC[C@]2(C)[C@H](CC=C3[C@@H]4CC(C)(C)CC[C@]4(C=O)CC[C@]32C)[C@@]1(C)CCCN`, which growth is on record?
A: 51.3% (inactive)

Q: With `COC(=O)/C(CCC=C(C)C)=C1\[C@@H](OC(C)=O)C[C@@]2(C)[C@H]1CC(=O)N[C@H]1[C@@]3(C)CCNC(=O)[C@@H](C)[C@@H]3CC[C@@]12C` as the compound, how does the growth read?
A: 99.7% (inactive)

Q: With `N#C/C(=C\c1ccc(-c2cccc(C(F)(F)F)c2)o1)c1ccccc1` as the compound, how does the growth read?
A: 23.4% (inactive)

Q: Which growth does the source give for `CN1C(=O)C2(SCC(C(=O)NCc3ccccc3)N2C(=O)C2CCCCC2)c2ccccc21` (stereo not given) here?
A: 98.2% (inactive)

Q: `COc1cccc(-c2nc(-c3ccc(NC(=O)C(C)C)cc3)[nH]c2-c2ccnc(Br)c2)c1` was tested. Which growth did it give?
A: 26.4% (inactive)

Q: With `CCCNC(=O)Oc1ccc(/C(=C(\C)c2ccccc2)c2ccc(OCCN3CCCCC3)cc2)cc1` as the compound, how does the growth read?
A: 73.6% (inactive)

Q: With `[2H]c1cc2c(c([2H])c1F)/C(=C/c1[nH]c(C)c(C(=O)NCCN(CC)CC)c1C)C(=O)N2` as the compound, how does the growth read?
A: 118% (inactive)

Q: `Nc1nc2c(c3ncccc13)C(c1ccccc1)Cc1ncccc1-2` (stereo not given) was tested. Which growth did it give?
A: 55.8% (inactive)

Q: With `COc1ccccc1/C=C/C(=O)/C=C/c1ccccc1OC` as the compound, how does the growth read?
A: -61.8% (active) and -11.8% (active)

Q: Which growth does the source give for `COc1ccc(-c2nnc3n(C)c(=O)c4ccccc4n23)cc1O` here?
A: -2.48% (active)

Q: For `COc1ccc(NC2=C(Br)C(=O)C(C)=C(C)C2=O)cc1`, which growth is on record?
A: -59% (active)

Q: For `CC(C)CSc1nc(-c2ccc(F)cc2)c(C#N)c(N2CCCCC2)n1`, which growth is on record?
A: 101% (inactive)

Q: With `CCOC(=O)c1c(Nc2ccccc2)nn2c(-c3cccs3)ccnc12` as the compound, how does the growth read?
A: 73.3% (inactive)
